Like-named read-outs stand apart in the source and are kept apart here.
Assays:
SgK110 = details: concentration: 1 μM, replicates: in singlicate; n = 1
TAK1 = test system: T1, TAK1; details: concentration: 1 μM, replicates: in singlicate; n = 1
T1 construct: gene MAP3K7

TAOK1 = details: concentration: 1 μM, replicates: in singlicate; n = 1
TAOK2 = details: concentration: 1 μM, replicates: in singlicate; n = 1
TAOK3 = details: concentration: 1 μM, replicates: in singlicate; n = 1
TBK1 = details: concentration: 1 μM, replicates: in singlicate; n = 1
TEC = details: concentration: 1 μM, replicates: in singlicate; n = 1
TESK1 = details: concentration: 1 μM, replicates: in singlicate; n = 1
TGFBR1 = details: n = 1
TGFBR2 = details: concentration: 1 μM, replicates: in singlicate; n = 1
TIE1 = details: concentration: 1 μM, replicates: in singlicate; n = 1
TIE2 = test system: T2, TIE2; details: concentration: 1 μM, replicates: in singlicate; n = 1
T2 construct: gene TEK

TLK1 = details: concentration: 1 μM, replicates: in singlicate; n = 1
TLK2 = details: concentration: 1 μM, replicates: in singlicate; n = 1
TNIK = details: concentration: 1 μM, replicates: in singlicate; n = 1
TNK1 = details: concentration: 1 μM, replicates: in singlicate; n = 1
TNK2 = details: concentration: 1 μM, replicates: in singlicate; n = 1
TNNI3K = details: concentration: 1 μM, replicates: in singlicate; n = 1
TRKA = test system: T3, TRKA; details: concentration: 1 μM, replicates: in singlicate; n = 1
T3 construct: gene NTRK1

TRKB = details: concentration: 1 μM, replicates: in singlicate; n = 1
[1] = concentration: 1 μM, replicates: in singlicate
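Note: KINOMEscan kinase panel screen.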

Compound: Clc1ccc(-c2cc(-c3c[nH]nc3-c3ccccn3)ccn2)cc1 [GW681251]
- %Inh (SgK110): 0%
- %Inh (TAK1): 0%
- %Inh (TAOK1): 0%
- %Inh (TAOK2): 0%
- %Inh (TAOK3): 0%
- %Inh (TBK1): 0%
- %Inh (TEC): 0%
- %Inh (TESK1): 12%
- %Inh (TGFBR1; 1 µM): 79%
- %Inh (TGFBR2): 85%
- %Inh (TIE1): 33%
- %Inh (TIE2): 0%
- %Inh (TLK1): 0%
- %Inh (TLK2): 0%
- %Inh (TNIK): 80%
- %Inh (TNK1): 0%
- %Inh (TNK2): 0%
- %Inh (TNNI3K): 17%
- %Inh (TRKA): 0%
- %Inh (TRKB): 0%

Compound: CC(C)N1CCC(n2cnc(-c3ccc(F)cc3)c2-c2ccnc(N)n2)CC1 [SB-223132]
- %Inh (SgK110): 0%
- %Inh (TAK1): 0%
- %Inh (TAOK1): 0%
- %Inh (TAOK2): 0%
- %Inh (TAOK3): 0%
- %Inh (TBK1): 50%
- %Inh (TEC): 6%
- %Inh (TESK1): 23%
- %Inh (TGFBR1; [1]): 25%
- %Inh (TGFBR2): 0%
- %Inh (TIE1): 0%
- %Inh (TIE2): 96.9%
- %Inh (TLK1): 5%
- %Inh (TLK2): 0%
- %Inh (TNIK): 11%
- %Inh (TNK1): 3%
- %Inh (TNK2): 0%
- %Inh (TNNI3K): 4%
- %Inh (TRKA): 0%
- %Inh (TRKB): 0%

Compound: Cc1ccc(C)c(NC(=O)NCCNc2ccnc(Nc3ccc(F)cc3)n2)c1 [GSK1379878]
- %Inh (SgK110): 0%
- %Inh (TAK1): 0%
- %Inh (TAOK1): 0%
- %Inh (TAOK2): 0%
- %Inh (TAOK3): 0%
- %Inh (TBK1): 7%
- %Inh (TEC): 0%
- %Inh (TESK1): 32%
- %Inh (TGFBR1; [1]): 0%
- %Inh (TGFBR2): 0%
- %Inh (TIE1): 0%
- %Inh (TIE2): 0%
- %Inh (TLK1): 1%
- %Inh (TLK2): 0%
- %Inh (TNIK): 0%
- %Inh (TNK1): 0%
- %Inh (TNK2): 9%
- %Inh (TNNI3K): 0%
- %Inh (TRKA): 10%
- %Inh (TRKB): 0%

Compound: COc1ccc(NC(=O)Nc2ccc(C)c(-c3ccc(C(=O)Nc4ccncc4)cc3)c2)cc1 [GSK1398475]
- %Inh (SgK110): 0%
- %Inh (TAK1): 0%
- %Inh (TAOK1): 0%
- %Inh (TAOK2): 0%
- %Inh (TAOK3): 0%
- %Inh (TBK1): 6%
- %Inh (TEC): 3%
- %Inh (TESK1): 19%
- %Inh (TGFBR1; [1]): 3%
- %Inh (TGFBR2): 0%
- %Inh (TIE1): 0%
- %Inh (TIE2): 0%
- %Inh (TLK1): 19%
- %Inh (TLK2): 0%
- %Inh (TNIK): 0%
- %Inh (TNK1): 0%
- %Inh (TNK2): 17%
- %Inh (TNNI3K): 17%
- %Inh (TRKA): 0%
- %Inh (TRKB): 0%

Compound: CC(C)(C)c1ccc(-n2cnc3c(N)ncnc32)cc1 [SKF-97263]
- %Inh (SgK110): 0%
- %Inh (TAK1): 10%
- %Inh (TAOK1): 6%
- %Inh (TAOK2): 0%
- %Inh (TAOK3): 8%
- %Inh (TBK1): 15%
- %Inh (TEC): 12%
- %Inh (TESK1): 0%
- %Inh (TGFBR1; [1]): 0%
- %Inh (TGFBR2): 6%
- %Inh (TIE1): 14%
- %Inh (TIE2): 0%
- %Inh (TLK1): 0%
- %Inh (TLK2): 0%
- %Inh (TNIK): 0%
- %Inh (TNK1): 5%
- %Inh (TNK2): 10%
- %Inh (TNNI3K): 12%
- %Inh (TRKA): 18%
- %Inh (TRKB): 0%

Compound: CNc1nccc(-c2c(-c3ccc(F)cc3)ncn2CCCN2CCOCC2)n1 [SB-222516]
- %Inh (SgK110): 7%
- %Inh (TAK1): 0%
- %Inh (TAOK1): 0%
- %Inh (TAOK2): 0%
- %Inh (TAOK3): 0%
- %Inh (TBK1): 5%
- %Inh (TEC): 33%
- %Inh (TESK1): 10%
- %Inh (TGFBR1; [1]): 0%
- %Inh (TGFBR2): 16%
- %Inh (TIE1): 0%
- %Inh (TIE2): 0%
- %Inh (TLK1): 0%
- %Inh (TLK2): 0%
- %Inh (TNIK): 0%
- %Inh (TNK1): 4%
- %Inh (TNK2): 0%
- %Inh (TNNI3K): 0%
- %Inh (TRKA): 0%
- %Inh (TRKB): 19%

Compound: O=C(Nc1n[nH]c2nc(-c3ccco3)c(Br)cc12)c1ccc(CN2CCCC2)cc1.O=C(O)[C@H](O)[C@@H](O)C(=O)O [SB-742352]
- %Inh (SgK110): 50%
- %Inh (TAK1): 0%
- %Inh (TAOK1): 0%
- %Inh (TAOK2): 0%
- %Inh (TAOK3): 0%
- %Inh (TBK1): 13%
- %Inh (TEC): 0%
- %Inh (TESK1): 8%
- %Inh (TGFBR1; [1]): 0%
- %Inh (TGFBR2): 0%
- %Inh (TIE1): 0%
- %Inh (TIE2): 0%
- %Inh (TLK1): 3%
- %Inh (TLK2): 0%
- %Inh (TNIK): 14%
- %Inh (TNK1): 38%
- %Inh (TNK2): 0%
- %Inh (TNNI3K): 12%
- %Inh (TRKA): 18%
- %Inh (TRKB): 0%

Compound: Cl.c1ccc(Cn2ccc3cc(Nc4ncnc5ccccc45)ccc32)cc1 [GW275568]
- %Inh (SgK110): 0%
- %Inh (TAK1): 6%
- %Inh (TAOK1): 0%
- %Inh (TAOK2): 23%
- %Inh (TAOK3): 0%
- %Inh (TBK1): 39%
- %Inh (TEC): 4%
- %Inh (TESK1): 9%
- %Inh (TGFBR1; [1]): 29%
- %Inh (TGFBR2): 0%
- %Inh (TIE1): 0%
- %Inh (TIE2): 0%
- %Inh (TLK1): 19%
- %Inh (TLK2): 0%
- %Inh (TNIK): 0%
- %Inh (TNK1): 0%
- %Inh (TNK2): 12%
- %Inh (TNNI3K): 18%
- %Inh (TRKA): 5%
- %Inh (TRKB): 0%

Compound: Nc1nc(-c2ccc3c(N)n[nH]c3c2)cc(N2CCC[C@@H](C(=O)Nc3ccccc3)C2)n1.O=C(O)C(F)(F)F.O=C(O)C(F)(F)F [GSK2288359]
- %Inh (SgK110): 0%
- %Inh (TAK1): 5%
- %Inh (TAOK1): 0%
- %Inh (TAOK2): 0%
- %Inh (TAOK3): 0%
- %Inh (TBK1): 31%
- %Inh (TEC): 0%
- %Inh (TESK1): 18%
- %Inh (TGFBR1; [1]): 22%
- %Inh (TGFBR2): 0%
- %Inh (TIE1): 0%
- %Inh (TIE2): 0%
- %Inh (TLK1): 15%
- %Inh (TLK2): 10%
- %Inh (TNIK): 0%
- %Inh (TNK1): 0%
- %Inh (TNK2): 1%
- %Inh (TNNI3K): 5%
- %Inh (TRKA): 0%
- %Inh (TRKB): 0%

Compound: Cn1ccc2ncnc(Nc3ccc(Oc4cccc(Cl)c4)c(Cl)c3)c21
- %Inh (SgK110): 11%
- %Inh (TAK1): 25%
- %Inh (TAOK1): 0%
- %Inh (TAOK2): 0%
- %Inh (TAOK3): 0%
- %Inh (TBK1): 28%
- %Inh (TEC): 96.7%
- %Inh (TESK1): 13%
- %Inh (TGFBR1; [1]): 4%
- %Inh (TGFBR2): 0%
- %Inh (TIE1): 0%
- %Inh (TIE2): 26%
- %Inh (TLK1): 22%
- %Inh (TLK2): 9%
- %Inh (TNIK): 17%
- %Inh (TNK1): 0%
- %Inh (TNK2): 0%
- %Inh (TNNI3K): 11%
- %Inh (TRKA): 0%
- %Inh (TRKB): 0%

From article PMC5540273 (PLoS ONE, 2017)
